Measured values published in PMC5540273 (PLoS ONE, 2017).
“And” between values parts separate entries of the source, which are not always exact repeats. Identical values can stand only once. Like-named read-outs stand apart in the source and are kept apart here.

How the values were obtained:
[1] = system: KIT-autoinhibited; details: concentration: 1 μM, replicates: in singlicate, n = 1
[2] = system: KIT; details: concentration: 1 μM, replicates: in singlicate, n = 1
[3] = system: LATS1; details: concentration: 1 μM, replicates: in singlicate, n = 1
[4] = system: LATS2; details: concentration: 1 μM, replicates: in singlicate, n = 1
[5] = system: LCK; details: concentration: 1 μM, replicates: in singlicate, n = 1
[6] = system: LIMK1; details: concentration: 1 μM, replicates: in singlicate; n = 1
[7] = system: LIMK2; details: concentration: 1 μM, replicates: in singlicate, n = 1
[8] = system: T1, LKB1; details: concentration: 1 μM, replicates: in singlicate, n = 1
T1 construct: gene STK11

[9] = system: T2, LOK; details: concentration: 1 μM, replicates: in singlicate, n = 1
T2 construct: gene STK10

[10] = system: LRRK2; details: concentration: 1 μM, replicates: in singlicate, n = 1
[11] = system: LTK; details: concentration: 1 μM, replicates: in singlicate, n = 1
[12] = system: LYN; details: concentration: 1 μM, replicates: in singlicate; n = 1
[13] = system: T3, LZK; details: concentration: 1 μM, replicates: in singlicate, n = 1
T3 construct: gene MAP3K13

[14] = system: MAK; details: concentration: 1 μM, replicates: in singlicate; n = 1
[15] = system: MAP3K15; details: concentration: 1 μM, replicates: in singlicate, n = 1
[16] = system: MAP3K1; details: concentration: 1 μM, replicates: in singlicate, n = 1
[17] = system: MAP3K2; details: concentration: 1 μM, replicates: in singlicate, n = 1
[18] = system: MAP3K3; details: concentration: 1 μM, replicates: in singlicate, n = 1
[19] = system: MAP3K4; details: concentration: 1 μM, replicates: in singlicate, n = 1
[20] = system: MAP4K2; details: concentration: 1 μM, replicates: in singlicate, n = 1
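Further: KINOMEscan kinase panel screen.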

SMILES: C[C@@H](Oc1cc(-n2cnc3ccc(NC(=O)NC(C)(C)C)cc32)sc1C(N)=O)c1ccccc1Cl [GSK346294]
- %Inh [1]: 1%
- %Inh [2]: 20%
- %Inh [3]: 0%
- %Inh [4]: 12%
- %Inh [5]: 37%
- %Inh [6]: 0%
- %Inh [7]: 25%
- %Inh [8]: 4%
- %Inh [9]: 36%
- %Inh [10]: 0%
- %Inh [11]: 13%
- %Inh [12]: 4%
- %Inh [13]: 37%
- %Inh [14]: 0%
- %Inh [15]: 0%
- %Inh [16]: 35%
- %Inh [17]: 0%
- %Inh [18]: 0%
- %Inh [19]: 0%
- %Inh [20]: 0%

SMILES: NCCNS(=O)(=O)c1ccc(-c2ccnc3[nH]ccc23)cc1 [GSK977617]
- %Inh ([1]; 1 µM): 0% and 21%
- %Inh ([2]; 1 µM): 44% and 28%
- %Inh ([3]; 1 µM): 75% and 70%
- %Inh ([4]; 1 µM): 95.8% and 95.9%
- %Inh ([5]; 1 µM): 38% and 3%
- %Inh [6]: 0%
- %Inh ([7]; 1 µM): 6% and 12%
- %Inh ([8]; 1 µM): 0% and 2%
- %Inh ([9]; 1 µM): 12% and 0%
- %Inh ([10]; 1 µM): 17% and 0%
- %Inh ([11]; 1 µM): 37% and 0%
- %Inh [12]: 0%
- %Inh ([13]; 1 µM): 22% and 3%
- %Inh [14]: 0%
- %Inh ([15]; 1 µM): 4% and 0%
- %Inh ([16]; 1 µM): 8% and 11%
- %Inh ([17]; 1 µM): 83% and 72%
- %Inh ([18]; 1 µM): 63% and 56%
- %Inh ([19]; 1 µM): 0% and 21%
- %Inh ([20]; 1 µM): 47% and 38%

SMILES: Cc1ccc(NC(=O)c2ccnc(N3CCN(C)CC3)c2)cc1-c1ccc(C(=O)NCC2CC2)cc1 [GW775604]
- %Inh [1]: 0%
- %Inh [2]: 27%
- %Inh [3]: 0%
- %Inh [4]: 0%
- %Inh [5]: 0%
- %Inh [6]: 0%
- %Inh [7]: 0%
- %Inh [8]: 28%
- %Inh [9]: 9%
- %Inh [10]: 0%
- %Inh [11]: 0%
- %Inh [12]: 0%
- %Inh [13]: 0%
- %Inh [14]: 0%
- %Inh [15]: 0%
- %Inh [16]: 0%
- %Inh [17]: 0%
- %Inh [18]: 0%
- %Inh [19]: 0%
- %Inh [20]: 0%

SMILES: Cn1ccc2ncnc(Oc3ccc(NC(=O)Nc4ccncc4)c(Cl)c3)c21
- %Inh [1]: 0%
- %Inh [2]: 74%
- %Inh [3]: 0%
- %Inh [4]: 0%
- %Inh [5]: 0%
- %Inh [6]: 0%
- %Inh [7]: 0%
- %Inh [8]: 13%
- %Inh [9]: 14%
- %Inh [10]: 0%
- %Inh [11]: 0%
- %Inh [12]: 0%
- %Inh [13]: 0%
- %Inh [14]: 10%
- %Inh [15]: 0%
- %Inh [16]: 0%
- %Inh [17]: 0%
- %Inh [18]: 0%
- %Inh [19]: 0%
- %Inh [20]: 0%

SMILES: O=C(NOCC1CC1)c1ccc(F)c(F)c1Nc1ccc(I)cc1Cl
- %Inh [1]: 0%
- %Inh [2]: 0%
- %Inh [3]: 0%
- %Inh [4]: 7%
- %Inh [5]: 0%
- %Inh [6]: 0%
- %Inh [7]: 0%
- %Inh [8]: 0%
- %Inh [9]: 0%
- %Inh [10]: 0%
- %Inh [11]: 0%
- %Inh [12]: 0%
- %Inh [13]: 0%
- %Inh [14]: 0%
- %Inh [15]: 0%
- %Inh [16]: 0%
- %Inh [17]: 0%
- %Inh [18]: 0%
- %Inh [19]: 0%
- %Inh [20]: 0%

SMILES: Fc1ccc(-c2nn3c(OCC(F)(F)F)cccc3c2-c2ccncc2)cc1 [GW514784]
- %Inh [1]: 0%
- %Inh [2]: 24%
- %Inh [3]: 41%
- %Inh [4]: 0%
- %Inh [5]: 7%
- %Inh [6]: 0%
- %Inh [7]: 0%
- %Inh [8]: 9%
- %Inh [9]: 0%
- %Inh [10]: 19%
- %Inh [11]: 0%
- %Inh [12]: 0%
- %Inh [13]: 37%
- %Inh [14]: 31%
- %Inh [15]: 0%
- %Inh [16]: 0%
- %Inh [17]: 0%
- %Inh [18]: 0%
- %Inh [19]: 0%
- %Inh [20]: 0%

SMILES: c1ccc(-c2cc(-c3c[nH]nc3-c3ccccn3)ccn2)cc1 [GW576604]
- %Inh [1]: 0%
- %Inh [2]: 9%
- %Inh [3]: 0%
- %Inh [4]: 0%
- %Inh [5]: 0%
- %Inh [6]: 0%
- %Inh [7]: 0%
- %Inh [8]: 17%
- %Inh [9]: 0%
- %Inh [10]: 0%
- %Inh [11]: 19%
- %Inh [12]: 0%
- %Inh [13]: 10%
- %Inh [14]: 0%
- %Inh [15]: 0%
- %Inh [16]: 0%
- %Inh [17]: 0%
- %Inh [18]: 0%
- %Inh [19]: 0%
- %Inh [20]: 0%

SMILES: COc1cc2c(cc1OCCN1CCN(C)CC1)ncc1c3ccc(C#N)cc3[nH]c21
- %Inh [1]: 71%
- %Inh [2]: 83%
- %Inh [3]: 0%
- %Inh [4]: 20%
- %Inh [5]: 57%
- %Inh [6]: 0%
- %Inh [7]: 0%
- %Inh [8]: 29%
- %Inh [9]: 33%
- %Inh [10]: 98.8%
- %Inh [11]: 0%
- %Inh [12]: 19%
- %Inh [13]: 11%
- %Inh [14]: 21%
- %Inh [15]: 61%
- %Inh [16]: 0%
- %Inh [17]: 0%
- %Inh [18]: 0%
- %Inh [19]: 0%
- %Inh [20]: 54%

SMILES: COc1ccc(Nc2nccc(N3CCC(NC(=O)Nc4cccc(C(C)=O)c4)C3)n2)cc1 (centres unmarked) [GSK1379731]
- %Inh [1]: 0%
- %Inh [2]: 49%
- %Inh [3]: 0%
- %Inh [4]: 0%
- %Inh [5]: 0%
- %Inh [6]: 1%
- %Inh [7]: 0%
- %Inh [8]: 5%
- %Inh [9]: 0%
- %Inh [10]: 2%
- %Inh [11]: 0%
- %Inh [12]: 0%
- %Inh [13]: 0%
- %Inh [14]: 29%
- %Inh [15]: 0%
- %Inh [16]: 14%
- %Inh [17]: 4%
- %Inh [18]: 0%
- %Inh [19]: 19%
- %Inh [20]: 0%

SMILES: O=c1cc(N2CCOCC2)nc2n(Cc3cccc(C(F)(F)F)c3)ccn12 [GSK2297543]
- %Inh [1]: 2%
- %Inh [2]: 13%
- %Inh [3]: 0%
- %Inh [4]: 0%
- %Inh [5]: 22%
- %Inh [6]: 0%
- %Inh [7]: 7%
- %Inh [8]: 10%
- %Inh [9]: 0%
- %Inh [10]: 0%
- %Inh [11]: 16%
- %Inh [12]: 0%
- %Inh [13]: 0%
- %Inh [14]: 31%
- %Inh [15]: 0%
- %Inh [16]: 5%
- %Inh [17]: 10%
- %Inh [18]: 0%
- %Inh [19]: 13%
- %Inh [20]: 0%
